Results published in the supplement of paper PMC8728848.
Only a selection was taken, and the strongest signals are over-represented in it overall.

Assays:
Assay in all cases: glycan array binding signal (z-score within array); higher = stronger binding
Details in all cases: glycan notation: IUPAC condensed, linker removed
Fuc(a1-2)Gal(b1-3)GalNAc = target: Fuc(a1-2)Gal(b1-3)GalNAc
Method in brief: (§1)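 The Consortium for Functional Glycomics database supplied 3228 glycan arrays, of which those lacking an available protein sequence were dropped. The binding signal, a within-array Z-score, was averaged across arrays of the same protein sequence and across linkers. Negative scores can be read as non-binding.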

[1] = target: Fuc(a1-2)[Gal(a1-3)]Gal(b1-4)[Fuc(a1-3)]Glc
Method in brief: as §1

[2] = target: Fuc(a1-2)[GalNAc(a1-3)]Gal(b1-4)GlcNAc(b1-2)Man(a1-3)[Fuc(a1-2)[GalNAc(a1-3)]Gal(b1-4)GlcNAc(b1-2)Man(a1-6)]Man(b1-4)GlcNAc(b1-4)[Fuc(a1-6)]GlcNAc
Method in brief: as §1

[3] = target: Fuc(a1-2)[GalNAc(a1-3)]Gal(b1-4)GlcNAc(b1-3)Gal(b1-4)GlcNAc(b1-3)Gal(b1-4)GlcNAc
Method in brief: as §1

[4] = target: Fuc(a1-2)[GalNAc(a1-3)]Gal(b1-4)[Fuc(a1-3)]GlcNAc
Method in brief: as §1

Gal(a1-3)Gal(b1-3)GlcNAc = target: Gal(a1-3)Gal(b1-3)GlcNAc
Method in brief: as §1

[5] = target: Gal(a1-3)Gal(b1-3)GlcNAc(b1-2)Man
Method in brief: as §1

Gal(a1-3)Gal(b1-4)Glc = target: Gal(a1-3)Gal(b1-4)Glc
Method in brief: as §1

[6] = target: Gal(a1-3)Gal(b1-4)GlcNAc(b1-2)Man
Method in brief: as §1

[7] = target: Gal(a1-3)[Gal(a1-4)]Gal(b1-4)GlcNAc
Method in brief: as §1

Gal(b1-3)Gal = target: Gal(b1-3)Gal
Method in brief: as §1

Gal(b1-3)GlcNAc(b1-2)Man = target: Gal(b1-3)GlcNAc(b1-2)Man
Method in brief: as §1

[8] = target: Gal(b1-3)GlcNAc(b1-2)Man(a1-3)[Gal(b1-3)GlcNAc(b1-2)Man(a1-6)]Man(b1-4)GlcNAc(b1-4)[Fuc(a1-6)]GlcNAc
Method in brief: as §1

[9] = target: Gal(b1-3)GlcNAc(b1-3)Gal(b1-3)GlcNAc
Method in brief: as §1

[10] = target: Gal(b1-3)GlcNAc(b1-3)Gal(b1-4)GlcNAc(b1-6)[Gal(b1-3)GlcNAc(b1-3)]Gal(b1-4)Glc
Method in brief: as §1

[11] = target: Gal(b1-3)[Fuc(a1-4)]GlcNAc(b1-2)Man
Method in brief: as §1

[12] = target: Gal(b1-4)GlcNAc(b1-2)Man(a1-3)[GlcNAc(b1-2)Man(a1-6)]Man(b1-4)GlcNAc(b1-4)GlcNAc
Method in brief: as §1

[13] = target: Gal(b1-4)GlcNAc(b1-2)Man(a1-3)[Man(a1-6)]Man(b1-4)GlcNAc(b1-4)GlcNAc
Method in brief: as §1

[14] = target: Gal(b1-4)GlcNAc(b1-2)Man(a1-6)[GlcNAc(b1-2)Man(a1-3)]Man(b1-4)GlcNAc(b1-4)GlcNAc
Method in brief: as §1

[15] = target: Gal(b1-4)GlcNAc(b1-3)Gal(b1-4)GlcNAc(b1-3)Gal(b1-4)GlcNAc(b1-3)Gal(b1-4)GlcNAc(b1-3)Gal(b1-4)GlcNAc(b1-2)Man(a1-3)[Gal(b1-4)GlcNAc(b1-3)Gal(b1-4)GlcNAc(b1-3)Gal(b1-4)GlcNAc(b1-3)Gal(b1-4)GlcNAc(b1-3)Gal(b1-4)GlcNAc(b1-2)Man(a1-6)]Man(b1-4)GlcNAc(b1-4)[Fuc(a1-6)]GlcNAc
Method in brief: as §1

[16] = target: Gal(b1-4)GlcNAc(b1-3)Gal(b1-4)GlcNAc(b1-3)[Gal(b1-4)GlcNAc(b1-3)Gal(b1-4)GlcNAc(b1-6)]GalNAc
Method in brief: as §1

[17] = target: Gal(b1-4)GlcNAc(b1-3)Gal(b1-4)[Fuc(a1-3)]GlcNAc(b1-3)Gal(b1-4)[Fuc(a1-3)]GlcNAc
Method in brief: as §1

[18] = target: Gal(b1-4)GlcNAc(b1-6)Gal(b1-4)GlcNAc
Method in brief: as §1

[19] = target: Gal(b1-4)GlcNAc(b1-6)GalNAc
Method in brief: as §1

Gal6P(b1-4)GlcNAc = target: Gal6P(b1-4)GlcNAc
Method in brief: as §1

[20] = target: GalNAc(b1-3)Gal(a1-6)Gal(b1-4)Glc
Method in brief: as §1

[21] = target: GalNAc3S(b1-4)[Fuc(a1-3)]GlcNAc
Method in brief: as §1

GalNAc4S6S(b1-4)GlcNAc = target: GalNAc4S6S(b1-4)GlcNAc
Method in brief: as §1

[22] = target: GlcNAc(b1-2)[GlcNAc(b1-4)]Man(a1-3)[GlcNAc(b1-2)Man(a1-6)]Man(b1-4)GlcNAc(b1-4)GlcNAc
Method in brief: as §1

[23] = target: GlcNAc(b1-3)Gal(b1-4)GlcNAc(b1-3)Gal(b1-4)GlcNAc(b1-3)Gal(b1-4)GlcNAc(b1-2)Man(a1-3)[GlcNAc(b1-3)Gal(b1-4)GlcNAc(b1-3)Gal(b1-4)GlcNAc(b1-3)Gal(b1-4)GlcNAc(b1-2)Man(a1-6)]Man(b1-4)GlcNAc(b1-4)GlcNAc
Method in brief: as §1

GlcNAc(b1-3)GalNAc = target: GlcNAc(b1-3)GalNAc
Method in brief: as §1

[24] = target: GlcNAc(b1-4)GlcNAc(b1-4)GlcNAc(b1-4)GlcNAc(b1-4)GlcNAc(b1-4)GlcNAc
Method in brief: as §1

[25] = target: GlcNAc(b1-4)[GlcNAc(b1-6)]GalNAc
Method in brief: as §1

[26] = target: Man(a1-3)[Man(a1-6)]Man(b1-4)GlcNAc(b1-4)GlcNAc
Method in brief: as §1

Man(a1-6)Man = target: Man(a1-6)Man
Method in brief: as §1

[27] = target: Neu5Ac(a2-3)Gal(b1-3)GlcNAc6S
Method in brief: as §1

[28] = target: Neu5Ac(a2-3)Gal(b1-3)[Fuc(a1-4)]GlcNAc(b1-3)Gal(b1-4)[Fuc(a1-3)]GlcNAc
Method in brief: as §1

[29] = target: Neu5Ac(a2-3)Gal(b1-3)]Neu5Ac(a2-3)Gal(b1-4)]GlcNAc
Method in brief: as §1

[30] = target: Neu5Ac(a2-3)Gal(b1-4)GlcNAc(b1-2)Man
Method in brief: as §1

[31] = target: Neu5Ac(a2-3)Gal(b1-4)GlcNAc(b1-6)GalNAc
Method in brief: as §1

[32] = target: Neu5Ac(a2-3)Gal(b1-4)GlcNAc(b1-6)[Gal(b1-3)]GalNAc
Method in brief: as §1

[33] = target: Neu5Ac(a2-3)Gal(b1-4)GlcNAc6S
Method in brief: as §1

[34] = target: Neu5Ac(a2-3)[Neu5Ac(a2-6)]GalNAc
Method in brief: as §1

Neu5Ac(a2-6)Gal = target: Neu5Ac(a2-6)Gal
Method in brief: as §1

[35] = target: Neu5Ac(a2-6)Gal(b1-4)GlcNAc(b1-2)Man(a1-6)Man(b1-4)GlcNAc(b1-4)GlcNAc
Method in brief: as §1

Neu5Ac(b2-6)GalNAc = target: Neu5Ac(b2-6)GalNAc
Method in brief: as §1

B1: Si Bti9 1b-V5-his (Solanum lycopersicum) (protein)
chain: MQCNRGCDLALASFYVWRGSNLTLISEMFSTSIADIVSYNNRDNIPNQDSVIAGTRINIPFRCDCLNDGEVLGHAFPYRVKSGDTYDLVARNYSDLTTAQWMMKFNSYPENNIPNTVNLSVVVNCSCGNSDVSKDFGLFVTYPVRAEDNLTSVASAANVSEDIIRRYNPAAVSILDIGQGIIYIPGRDRNGNFPPLPTSTDGLSGGAKKGGRADPAFLYKVVINSKLEGKPIPNPLLGLDSTRTGHHHHHH
glycan array binding signal (z-score) (Fuc(a1-2)Gal(b1-3)GalNAc): -0.261
glycan array binding signal (z-score) [1]: -0.298
glycan array binding signal (z-score) [2]: 0.032
glycan array binding signal (z-score) [3]: 0.217
glycan array binding signal (z-score) [4]: -0.245
glycan array binding signal (z-score) (Gal(a1-3)Gal(b1-3)GlcNAc): 11.5
glycan array binding signal (z-score) [5]: 6.21
glycan array binding signal (z-score) (Gal(a1-3)Gal(b1-4)Glc): -0.169
glycan array binding signal (z-score) [6]: -0.206
glycan array binding signal (z-score) [7]: 2.94
glycan array binding signal (z-score) (Gal(b1-3)Gal): -0.313
glycan array binding signal (z-score) (Gal(b1-3)GlcNAc(b1-2)Man): -0.032
glycan array binding signal (z-score) [8]: -0.076
glycan array binding signal (z-score) [9]: 0.11
glycan array binding signal (z-score) [10]: -0.125
glycan array binding signal (z-score) [11]: 1.83
glycan array binding signal (z-score) [12]: -0.243
glycan array binding signal (z-score) [13]: -0.294
glycan array binding signal (z-score) [14]: -0.277
glycan array binding signal (z-score) [15]: -0.258
glycan array binding signal (z-score) [16]: 0.207
glycan array binding signal (z-score) [17]: -0.264
glycan array binding signal (z-score) [18]: -0.272
glycan array binding signal (z-score) [19]: 2.79
glycan array binding signal (z-score) (Gal6P(b1-4)GlcNAc): -0.317
glycan array binding signal (z-score) [20]: -0.348
glycan array binding signal (z-score) [21]: 4.72
glycan array binding signal (z-score) (GalNAc4S6S(b1-4)GlcNAc): -0.18
glycan array binding signal (z-score) [22]: -0.289
glycan array binding signal (z-score) [23]: 3.41
glycan array binding signal (z-score) (GlcNAc(b1-3)GalNAc): -0.322
glycan array binding signal (z-score) [24]: -0.156
glycan array binding signal (z-score) [25]: 5.97
glycan array binding signal (z-score) [26]: -0.362
glycan array binding signal (z-score) (Man(a1-6)Man): 5.02
glycan array binding signal (z-score) [27]: 0.024
glycan array binding signal (z-score) [28]: -0.294
glycan array binding signal (z-score) [29]: -0.311
glycan array binding signal (z-score) [30]: 0.768
glycan array binding signal (z-score) [31]: -0.254
glycan array binding signal (z-score) [32]: -0.108
glycan array binding signal (z-score) [33]: 10.6
glycan array binding signal (z-score) [34]: -0.269
glycan array binding signal (z-score) (Neu5Ac(a2-6)Gal): 3.19
glycan array binding signal (z-score) [35]: -0.285
glycan array binding signal (z-score) (Neu5Ac(b2-6)GalNAc): -0.242
